PubChem BioAssay AID1159580 (chemical genetic matrix, 2015)
In all, about 5,500 compounds went through this assay and about 2,000 (36%) were called active. About 18% were inconclusive and are not listed. No stated cut-off is given here; in the data, active means normalized growth mostly below about 0.91 (no sharp cut-off); inconclusive means no clear call, values can overlap the other calls; inactive means mostly above about 0.92. The list shows a part of the results.

Assay: chemical genetic growth profiling, strain panel (AID 1159580);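 further: tested at 20 µM; growth read once vehicle control cultures reached saturation at 30 °C; 1 = growth at the plate median or of vehicle wells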
Conditions: S. cerevisiae deletion strains, growth OD
[1] = locus YDL101C, strain DUN1, stronger effect = lower value
[2] = locus YHR030C, strain SLT2, stronger effect = lower value
[3] = locus YAL013W, strain DEP1, stronger effect = lower value
[4] = locus YBR229C, strain ROT2, stronger effect = lower value
[5] = locus YDL134C, strain PPH21, stronger effect = lower value
[6] = locus YDR150W, strain NUM1, stronger effect = lower value
[7] = locus YEL061C, strain CIN8, stronger effect = lower value
[8] = locus YGR078C, strain PAC10, stronger effect = lower value
[9] = locus YHR087W, strain rtc3, stronger effect = lower value
[10] = locus YJR075W, strain HOC1, stronger effect = lower value
[11] = locus YLR039C, strain RIC1, stronger effect = lower value
[12] = locus YLR058C, strain SHM2 (second series), stronger effect = lower value
[13] = locus YLR085C, strain ARP6, stronger effect = lower value
[14] = locus YLR262C, strain YPT6, stronger effect = lower value
[15] = locus YML094W, strain GIM5, stronger effect = lower value
[16] = locus YMR219W, strain ESC1, stronger effect = lower value
[17] = locus YMR263W, strain SAP30, stronger effect = lower value
[18] = locus YMR307W, strain GAS1, stronger effect = lower value
[19] = locus YNL153C, strain GIM3, stronger effect = lower value
[20] = locus YNL298W, strain CLA4 (second series), stronger effect = lower value
[21] = locus YNL322C, strain KRE1, stronger effect = lower value
[22] = locus YNR030W, strain Alg12, stronger effect = lower value
[23] = locus YPL055C, strain LGE1, stronger effect = lower value
[24] = locus YPL241C, strain CIN2, stronger effect = lower value
[25] = locus YPR135W, strain CTF4, stronger effect = lower value

Measured: normalized growth

CCc1ccn2cc(Nc3ccccc3Cl)nc2c1
inactive: locus YAR019C, strain CDC15, stronger effect = lower value 0.983 | locus YBL105C, strain PKC1, stronger effect = lower value 0.976 | locus YBR135W, strain CKS1, stronger effect = lower value 0.98 | locus YBR136W, strain MEC1, stronger effect = lower value 0.968 | locus YBR160W, strain CDC28, stronger effect = lower value 0.971 | locus YDL017W, strain CDC7, stronger effect = lower value 0.974 | locus YDL028C, strain MPS1, stronger effect = lower value 0.98 | [1] 0.982 | locus YDL108W, strain KIN28, stronger effect = lower value 0.976 | locus YDL132W, strain cdc53, stronger effect = lower value 0.985 | locus YDL214C, strain PRR2, stronger effect = lower value 0.945 | locus YDR052C, strain DBF4, stronger effect = lower value 0.993 | locus YDR054C, strain cdc34, stronger effect = lower value 0.959 | locus YDR226W, strain ADK1, stronger effect = lower value 0.985 | locus YDR477W, strain SNF1, stronger effect = lower value 0.947 | locus YER123W, strain YCK3, stronger effect = lower value 0.898 | locus YER133W, strain GLC7, stronger effect = lower value 0.947 | locus YFL009W, strain cdc4, stronger effect = lower value 0.983 | locus YFL029C, strain CAK1, stronger effect = lower value 0.98 | locus YFR003C, strain YPI1, stronger effect = lower value 0.973 | locus YFR019W, strain FAB1, stronger effect = lower value 0.948 | locus YFR028C, strain CDC14, stronger effect = lower value 0.978 | locus YGR040W, strain KSS1, stronger effect = lower value 0.91 | locus YGR052W, strain FMP48, stronger effect = lower value 1.01 | locus YGR092W, strain DBF2, stronger effect = lower value 0.898 | [2] 0.965 | locus YHR079C, strain IRE1, stronger effect = lower value 0.96 | locus YHR082C, strain KSP1, stronger effect = lower value 0.998 | locus YHR205W, strain SCH9, stronger effect = lower value 0.959 | locus YIL147C, strain SLN1, stronger effect = lower value 0.973 | locus YJL095W, strain BCK1, stronger effect = lower value 0.96 | locus YJL128C, strain PBS2, stronger effect = lower value 0.967 | locus YJL157C, strain FAR1, stronger effect = lower value 0.906 | locus YJR016C, strain ILV3, stronger effect = lower value 0.987 | locus YJR066W, strain TOR1 (second series), stronger effect = lower value 0.895 | locus YJR066W, strain TOR1, stronger effect = lower value 0.973 | locus YKL048C, strain ELM1, stronger effect = lower value 0.984 | locus YKL067W, strain YNK1, stronger effect = lower value 0.962 | locus YKL101W, strain HSL1, stronger effect = lower value 0.949 | locus YKL193C, strain SDS22, stronger effect = lower value 0.979 | locus YKL203C, strain TOR2, stronger effect = lower value 0.973 | locus YLR113W, strain HOG1, stronger effect = lower value 0.916 | locus YLR133W, strain CKI1, stronger effect = lower value 0.928 | locus YLR403W, strain SFP1, stronger effect = lower value 0.886 | locus YML070W, strain DAK1, stronger effect = lower value 0.917 | locus YMR001C, strain CDC5, stronger effect = lower value 0.978 | locus YMR205C, strain PFK2 (second series), stronger effect = lower value 0.966 | locus YMR277W, strain FCP1, stronger effect = lower value 0.981 | locus YNL006W, strain LST8, stronger effect = lower value 0.997 | locus YNL020C, strain ARK1, stronger effect = lower value 0.94 | locus YNL161W, strain CBK1, stronger effect = lower value 0.98 | locus YNL183C, strain NPR1, stronger effect = lower value 0.973 | locus YNL207W, strain RIO2, stronger effect = lower value 0.972 | locus YNL222W, strain SSU72, stronger effect = lower value 0.973 | locus YNL307C, strain MCK1 (second series), stronger effect = lower value 0.917 | locus YOL078W, strain AVO1, stronger effect = lower value 0.981 | locus YOL136C, strain PFK27, stronger effect = lower value 0.926 | locus YOR061W, strain CKA2, stronger effect = lower value 0.963 | locus YOR119C, strain RIO1, stronger effect = lower value 0.985 | locus YOR231W, strain MKK1, stronger effect = lower value 0.905 | locus YOR329C, strain SCD5, stronger effect = lower value 0.972 | locus YPL031C, strain PHO85, stronger effect = lower value 0.911 | locus YPL153C, strain RAD53, stronger effect = lower value 0.912 | locus YPL204W, strain HRR25, stronger effect = lower value 0.921 | locus YPL209C, strain IPL1, stronger effect = lower value 0.976 | locus YPL256C, strain CLN2, stronger effect = lower value 0.917 | locus YPR025C, strain CCL1, stronger effect = lower value 0.983 | locus YPR106W, strain ISR1, stronger effect = lower value 0.971 | locus YPR111W, strain DBF20, stronger effect = lower value 0.97 | strain NNK1, stronger effect = lower value 0.981 | strain TSCII, stronger effect = lower value 0.983

O=C1CCC(c2cccs2)=NN1
inactive: [3] 0.979 | [4] 1 | [1] 0.974 | [5] 1 | [6] 0.986 | [7] 0.987 | [8] 0.99 | [2] 1.03 | [9] 0.999 | locus YJR043C, strain POL32, stronger effect = lower value 1 | [10] 1.01 | [11] 0.993 | [12] 1 | [13] 0.998 | [14] 1.02 | [15] 1 | [16] 0.997 | [17] 1.03 | [18] 1.09 | [19] 0.998 | [20] 1.01 | [21] 0.985 | [22] 1 | locus YOL006C, strain TOP1, stronger effect = lower value 0.99 | [23] 1.01 | [24] 1.05 | [25] 0.901

CC(=O)c1ccc(-c2cccs2)s1
inactive: [3] 0.95 | [4] 0.963 | [1] 0.944 | [5] 0.999 | [6] 0.953 | [7] 0.939 | [8] 0.989 | [9] 0.992 | locus YJL187C, strain SWE1, stronger effect = lower value 0.978 | [10] 0.995 | [12] 0.972 | [14] 0.855 | [15] 0.887 | [16] 0.981 | [17] 1 | [18] 0.95 | locus YNL128W, strain TEP1, stronger effect = lower value 0.98 | [20] 0.901 | [21] 0.985 | [22] 0.966 | [23] 0.9 | [24] 0.869 | [25] 0.69
active: [2] 0.58 | [11] 0.777 | [13] 0.606 | [19] 0.878
